Assay results taken from PubChem BioAssay (NCATS).
Records with an inconclusive call do not appear. Where a call stands in place of a potency, no number is given. The source made the active and inactive calls. Calls come from the whole dose curve; as a rule, active = well fitted inhibition curve with a large enough effect; inconclusive = small, poorly fitted or top-dose-only effect; inactive = flat fitted curve, though single readings scatter.

Biological target: Voltage-gated inwardly rectifying potassium channel KCNH2 (Homo sapiens) (UniProt Q12809)
Sequence (Q12809 whole entry, looked up): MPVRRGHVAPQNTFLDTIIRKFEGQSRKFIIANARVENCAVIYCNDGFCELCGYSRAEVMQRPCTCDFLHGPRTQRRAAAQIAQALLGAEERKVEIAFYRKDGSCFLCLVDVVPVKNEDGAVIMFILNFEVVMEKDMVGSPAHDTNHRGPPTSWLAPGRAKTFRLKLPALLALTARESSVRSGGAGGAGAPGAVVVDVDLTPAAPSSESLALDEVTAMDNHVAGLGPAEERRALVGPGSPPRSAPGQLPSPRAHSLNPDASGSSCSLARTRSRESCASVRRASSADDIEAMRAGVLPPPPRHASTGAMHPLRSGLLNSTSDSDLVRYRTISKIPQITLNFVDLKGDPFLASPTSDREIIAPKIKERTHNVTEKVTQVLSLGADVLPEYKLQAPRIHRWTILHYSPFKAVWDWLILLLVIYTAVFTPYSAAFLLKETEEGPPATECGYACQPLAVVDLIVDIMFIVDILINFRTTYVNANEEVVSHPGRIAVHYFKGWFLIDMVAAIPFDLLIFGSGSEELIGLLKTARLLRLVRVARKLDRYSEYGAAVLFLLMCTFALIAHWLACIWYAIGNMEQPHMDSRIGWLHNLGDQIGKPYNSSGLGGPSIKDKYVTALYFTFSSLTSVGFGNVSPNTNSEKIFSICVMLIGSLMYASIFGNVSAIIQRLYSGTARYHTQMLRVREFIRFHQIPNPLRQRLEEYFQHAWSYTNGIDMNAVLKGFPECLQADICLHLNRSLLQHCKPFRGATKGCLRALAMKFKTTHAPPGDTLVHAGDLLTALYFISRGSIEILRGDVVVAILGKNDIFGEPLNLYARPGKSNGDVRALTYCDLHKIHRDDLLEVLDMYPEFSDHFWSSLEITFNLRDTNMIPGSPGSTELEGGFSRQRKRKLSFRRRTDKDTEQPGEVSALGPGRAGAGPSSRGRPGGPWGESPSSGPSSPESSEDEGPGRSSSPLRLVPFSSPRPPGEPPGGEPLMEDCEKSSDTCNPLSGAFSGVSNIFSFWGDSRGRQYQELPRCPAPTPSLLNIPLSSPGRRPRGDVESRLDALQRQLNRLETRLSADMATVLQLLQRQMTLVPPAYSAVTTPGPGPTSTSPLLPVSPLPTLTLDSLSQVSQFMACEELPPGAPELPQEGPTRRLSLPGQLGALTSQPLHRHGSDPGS
Assay: qHTS Assay for Small Molecule Inhibitors of the Human hERG Channel Activity (AID 588834);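 note: lower thallium flux fluorescence means stronger hERG block; nearly all actives have a fitted effect of over 50% in size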
How it was run: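 Thallium-flux (FluxOR) read-out on FDSS: fluorescence read 10 s before and 2 min after stimulation buffer. hERG-BacMam-transduced U2OS cells, compound exposure about 10 min. AC50 by standard Hill equation.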
Potency is the fitted concentration of half-maximal effect.

With `COC(=O)CCC[N+](C)(C)C` the Potency was “inactive”.

With `CN(C)C(=O)CCSC(SCCC(=O)O)c1cccc(/C=C/c2ccc3ccc(Cl)cc3n2)c1` (stereo unspecified) the Potency was “inactive”.

With `CCCCC(CC)CCC(CC(C)C)OS(=O)(=O)O` (stereo unspecified) the Potency was “inactive”.

For `CO[C@H]1C[C@@H]2CC[C@@H](C)[C@@](O)(O2)C(=O)C(=O)N2CCCC[C@H]2C(=O)O[C@H]([C@H](C)C[C@@H]2CC[C@@H](OC(=O)C(C)(CO)CO)[C@H](OC)C2)CC(=O)[C@H](C)/C=C(\C)[C@@H](O)[C@@H](OC)C(=O)[C@H](C)C[C@H](C)/C=C/C=C/C=C/1C`, the Potency was “inactive”.

`NC(=O)[C@@H]1C[C@]2(NC(=O)NC2=O)c2cc(F)ccc2O1` was tested, and the Potency was “inactive”.

In the case of `NC(N)=NCC1COC2(CCCCC2)O1` (stereo unspecified), the Potency is reported as “inactive”.

With `C=C[C@]1(C)C[C@@H](OC(=O)CSCCN(CC)CC)[C@]2(C)[C@H](C)CC[C@]3(CCC(=O)[C@H]32)[C@@H](C)[C@@H]1O` the Potency was 2.24 µM (active).

In the case of `CC(=O)Nc1c(I)c(C(=O)N[C@H]2C(O)O[C@H](CO)[C@@H](O)[C@@H]2O)c(I)c(N(C)C(C)=O)c1I` (stereo partly specified), the Potency is reported as “inactive”.

In the case of `N[C@H](CC(=O)O)C(=O)O`, the Potency is reported as “inactive”.

For `CCCCCCCCCCCC(=O)N(CCO)CCO`, the Potency was “inactive”.

In the case of `CC(C)(C)CC(C)(C)c1cc(Cc2cc(C(C)(C)CC(C)(C)C)cc(-n3nc4ccccc4n3)c2O)c(O)c(-n2nc3ccccc3n2)c1`, the Potency is reported as “inactive”.

With `CO/N=C(\C(=O)N[C@@H]1C(=O)N2C(C(=O)[O-])=C(C[n+]3cccc4c3CCC4)CS[C@H]12)c1csc(N)n1` the Potency was “inactive”.

`CCCOC(=O)c1ccccc1O` was tested, and the Potency was “inactive”.

`COc1ccc(/C=N/NC(=O)c2ccncc2)c(C(=O)O)c1OC` was tested, and the Potency was “inactive”.

For `O=P(O)(O)OC[C@H](O)CO`, the Potency was “inactive”.

For `O=C[C@H](O)[C@@H](O)[C@@H](O)[C@H](O)CO`, the Potency was “inactive”.

In the case of `O[C@@H]([C@H](O)[C@H](O)CBr)[C@H](O)CBr`, the Potency is reported as “inactive”.

In the case of `C(=C\c1ccncc1)/c1ccccc1`, the Potency is reported as “inactive”.

`C[C@]12CC[C@@H]3c4ccc(O)cc4CC[C@H]3[C@@H]1CC[C@@H]2OP(=O)(O)O` was tested, and the Potency was “inactive”.

For `CC(C)(Oc1ccc(C2CCCc3ccccc32)cc1)C(=O)O` (stereo unspecified), the Potency was “inactive”.

`Nc1nc(NC2CC2)c2ncn([C@@H]3C=C[C@@H](CO)C3)c2n1` was tested, and the Potency was “inactive”.

With `CC(C)C1=CC2=CC[C@@H]3[C@](C)(CCC[C@@]3(C)C(=O)O)[C@H]2CC1` the Potency was “inactive”.

In the case of `F[Si-2](F)(F)(F)(F)F`, the Potency is reported as “inactive”.

In the case of `C[C@@H]1C/C=C/C=C/C=C/C=C/[C@H](O[C@@H]2O[C@H](C)[C@@H](O)[C@H](N)[C@@H]2O)C[C@@H]2O[C@](O)(C[C@@H](O)C[C@H]3O[C@@H]3/C=C/C(=O)O1)C[C@H](O)[C@H]2C(=O)O`, the Potency is reported as “inactive”.

`CC1=C(/C=C/C(C)=C/C=C/C(C)=C/C=C/C=C(C)/C=C/C=C(C)/C=C/C2=C(C)C[C@@H](O)CC2(C)C)C(C)(C)C[C@H](O)C1` was tested, and the Potency was “inactive”.

`COC(=O)[C@H]1[C@H]2C[C@@H]3c4[nH]c5cc(OC)ccc5c4CCN3C[C@H]2C[C@H](OC)[C@@H]1OC` was tested, and the Potency was 4.47 µM (active).

`O=C(O)c1cc(O)c2c(c1)[C@H]([C@H]1c3cc(C(=O)O)cc(O)c3C(=O)c3c(O[C@@H]4O[C@H](CO)[C@@H](O)[C@H](O)[C@H]4O)cccc31)c1cccc(O[C@@H]3O[C@H](CO)[C@@H](O)[C@H](O)[C@H]3O)c1C2=O` was tested, and the Potency was “inactive”.

`CC(C)N1CCN(c2ccc(OC[C@H]3CO[C@](Cn4cncn4)(c4ccc(Cl)cc4Cl)O3)cc2)CC1` was tested, and the Potency was 8.91 µM (active).

`Cc1ncc(C[n+]2csc(CCO)c2C)c(N)n1` was tested, and the Potency was “inactive”.

For `NC[C@H]1O[C@H](O[C@H]2[C@H](O)[C@@H](O[C@H]3O[C@H](CO)[C@@H](O)[C@H](N)[C@H]3O)[C@H](N)C[C@@H]2N)[C@H](N)C[C@@H]1O`, the Potency was “inactive”.

In the case of `NC(=S)NS(=O)(=O)c1ccc(N)cc1`, the Potency is reported as “inactive”.
